VACV mCherry inh: inhibitors of vaccinia virus infection (mCherry reporter signal). Vaccinia virus mCherry reporter infection, fluorescence. Potency, µM (highest dose often 36.5 µM), for the others: at the top dose activity change, negative = inhibition, actives largely listed as inhibitors. 310,000 tested, 0.63% active. AID 720579; calls by dose curve; tested in A549 cells; also: % is scaled to controls: 0 for no effect and ±100 for the full control effect; nearly all actives have a fitted effect of over 35% in size
NS1 function inh: influenza NS1 inhibition; Potency, µM (titrated, usually from 46.1 µM), inactives show at the highest dose activity, positive = more growth; 270,000 tested, 0.4% active; AID 2326; calls by dose curve; also: actives are rising curves; nearly all actives have a fitted effect of over 50% in size
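A cell-based growth assay was used: compounds that relieve NS1-induced slow growth of budding yeast raise OD600. Assay medium was yeast nitrogen base with ammonium sulphate and -URA supplement, pH 6.0, with 2% galactose.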
VACV Venus inh: vaccinia inhibition (Venus reporter) | Vaccinia virus Venus reporter expression, fluorescence | Potency, µM (series often up to 36.5 µM), for inactives: top-dose activity change, negative = inhibition, most hits filed as inhibitors | 330,000 tested, 0.46% active | AID 720580; calls by dose curve; tested in A549 cells; also: % is scaled to controls: 0 for no effect and ±100 for the full control effect; nearly all actives have a fitted effect of over 30% in size
HCV inhibitor: HCV inhibition | Huh7.5.1 HCVcc-Cre infection, luciferase reporter, 44 h | Potency, µM (titrated, usually from 41.8 µM), without a hit: at the top dose activity change, negative = inhibition, hits mostly inhibitors | 340,000 tested, 3.4% active | AID 651820; also: % is scaled to controls: 0 for no effect and ±100 for the full control effect
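A cell-based infection assay in which seeded cells (1,000 per well) receive test compound after 4 h, are inoculated with HCVcc-Cre at approximately 0.5 moi, and are incubated 44 h before luminescence detection.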
Pf growth 96h: P. falciparum growth inhibition at 96 hour, primary screen for plastid delayed-death inhibitors | P. falciparum luciferase reporter growth, 96 h | Potency, µM (titrated, usually from 28.7 µM), for the others: at the highest dose activity change, negative = inhibition, most hits filed as inhibitors | 320,000 tested, 6.9% active | AID 504834; also: % is scaled to controls: 0 for no effect and ±100 for the full control effect
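Readout is luminescence from an integrated firefly luciferase in P. falciparum. Red cells, 2% hematocrit and 0.05% parasitemia final, were cultured with compound through two parasite generations (96 hours) at 37 C, 5% CO2.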
Pf growth 48h: P. falciparum growth inhibition at 48 hours (one generation). P. falciparum luciferase growth in erythrocytes, 48 h. Potency, µM (highest dose often 28.7 µM), without a hit: top-dose activity change, negative = inhibition, usual class: inhibitors. 310,000 tested, 5.9% active. AID 504832; also: % is scaled to controls: 0 for no effect and ±100 for the full control effect
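Compounds are pin-transferred into medium, infected erythrocytes (2% hematocrit, 0.1% parasitemia final) are added, and plates sit one parasite generation at 37 C in 5% CO2. Detection reagent is then added and luminescence measured.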
Numbers without * were called inactive; i = inactive; ? = inconclusive; . = not tested or not shown; [ ] = remark or other dose. This is a sample that favours compounds with a hit; in the whole collection about 11% have one here. Unless noted, calls follow the shape of the dose curve; as a rule, active = well fitted inhibition curve with a large enough effect; inconclusive = small, poorly fitted or top-dose-only effect, or another doubt; inactive = no such curve, though single readings can be large or run the other way. Potency is read from the fitted curve at half-maximal effect.

SMILES | VACV mCherry inh | NS1 function inh | VACV Venus inh | HCV inhibitor | Pf growth 96h | Pf growth 48h
Cc1ccc(SCC(=O)N2CCN(c3ccccn3)CC2)cc1 | 4.8% | -39.5% | 12.3% | 6.5% | 113.4% | 9.2%
Cc1ccc(-c2cc(C(=O)N3CCN(c4ccccc4O)CC3)c3ccccc3n2)o1 | ? | -58.0% | -20.0% | -11.2% | 13.1µM* | ?
COc1ccc(C2SCC(=O)N2c2ccc(F)cc2)cc1 (stereo not drawn) | . | 1.7% | . | -1.0% | 2.62µM* | 12.8%
C=CCNC(=S)N/N=C(\C)c1ccccn1 | . | -166.5% | . | -28.8% | 0.0029µM* | .
Cc1ccc(-n2c(C)cc(C3N=C(N)Nc4nc5ccccc5n43)c2C)c(C)c1 (stereo not drawn) | -24.5% | -18.5% | -27.7% | ? | -24.6% | 8.28µM*
O=C(Nc1cc([N+](=O)[O-])ccc1N1CCCC1)c1cccs1 | -1.8% | 12.1% | -10.7% | ? | 13.1µM* | ?
CC(=O)COC(=O)c1ccc2noc(-c3ccccc3)c2c1 | i | 7.8% | -17.5% | -17.8% | 38.5% | 28.5%
CCN(Cc1ccncc1)Cc1nc(Cc2ccccc2Cl)no1 | . | -31.0% | . | 11.2µM* | ? | 10.4µM*
CCCCS(=O)CC(CS(=O)CCCC)OC(=O)c1ccc(C)cc1 (stereo not drawn) | -7.2% | 2.7% | -6.1% | 3.2% | 15.4% | 3.6%
COc1cccc(-c2nc(-c3ccc4c(c3)-c3ccccc3S4(=O)=O)c(-c3ccccc3)[nH]2)c1OC | . | ? | -19.4% | ? | ? | 9.28µM*
CN(C)C(=S)SC(=S)N(C)C | . | . | . | . | 3.38µM* | 5.36µM*
CC(=O)Oc1ccc(OC(C)=O)c2c1CC(C)=C(C)C2 | ? | -40.5% | -13.9% | -15.1% | 13.1µM* | 9.28µM*
COc1cccc(/C=N/NC(=O)c2ccc3nc[nH]c3c2)c1O | ? | -1.1% | -3.1% | 12.1% | -28.2% | ?
COC(=O)c1ccccc1N1C(=O)[C@@H]2C(c3ccc(F)cc3)=NO[C@@H]2C1=O | . | -10.2% | . | 18.8% | ? | 17.8%
Cc1ccc(NC(=O)c2cc(S(=O)(=O)N3CCCCC3)ccc2N2CCOCC2)cc1 | -14.8% | . | 0.2% | . | . | .
COc1ccc(NC(=O)C2CCCN(c3ncccn3)C2)cc1 (stereo not drawn) | i | -3.1% | 0.0% | 5.7% | -2.6% | 59.3%
Cc1cc([N+](=O)[O-])cc(C)c1OCC(=O)N/N=C/c1ccc(OC(=O)c2ccccc2)cc1 | i | -16.4% | -9.8% | -1.6% | 2.08µM* | ?
CCNC(=O)N1CCCC(C(=O)c2ccc3cc(OC)ccc3c2)C1 (stereo not drawn) | -24.6% | -5.9% | -12.2% | 1.7% | ? | ?
O=C(Nc1ccc(S(=O)(=O)NCc2cccnc2)cc1)c1ccccc1Cl | -1.8% | 1.0% | -24.3% | 8.91µM* | 117.1% | 1.0%
COc1ccc(OCCn2c(=O)sc3ccccc32)cc1 | -16.8% | -10.9% | -11.4% | 9.4% | 2.94µM* | 50.6%
O=C(NCCc1ccccc1)C1CCC(CNS(=O)(=O)c2ccc(Cl)cc2)CC1 (stereo not drawn) | -19.0% | . | -11.6% | . | . | .
COC(=O)CSc1nnc(-c2c[nH]c3ccccc23)o1 | . | -12.3% | . | -29.2% | ? | 10.8%
COc1ccc(CCC(=O)Nc2ccc(Cl)c(S(=O)(=O)N3CCCC3)c2)cc1 | i | 3.4% | -21.2% | 5.62µM* | ? | 9.28µM*
CC(C)CN(C(=O)CSc1ccc2c(c1)OCCO2)c1c(N)n(CC(C)C)c(=O)[nH]c1=O | i | . | -10.7% | 9.7% | ? | ?
COc1ccc(/C=N/NC(=O)c2cc[n+]([O-])cc2)cc1 | -4.6% | 1.2% | 0.4% | -4.9% | 4.0% | -9.0%
COc1ccc2nc3oc(C(=O)N4CCC(C(N)=O)CC4)cc3cc2c1 | 3.4% | -4.6% | 5.7% | 9.5% | -60.9% | 11.7µM*
Cc1cc(NC(=O)Cn2cnc3c(cnn3C(C)(C)C)c2=O)no1 | -10.5%[1.46 µM] | 1.8% | -4.0% | 13.7% | 8.9% | -12.1%
NC(=S)Nc1ccc(F)c(F)c1F | . | -9.9% | . | 29.8% | 35.4% | 2.62µM*
